In PubChem BioAssay (EPA / NIEHS) one finds outcome and AC50 data, which are given here for 49 compounds.

Test [1] is described as follows: CCTE_Harrill_HTTr_Viability_MCF7: CCTE's 6-hour Cell Viability Assessment for the High-Throughput Transcriptomics (HTTr) Platform, in MCF-7 cells cultured in DMEM + 10% fetal bovine serum, Harrill Lab (AID 2284010). Summed up: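 Membrane integrity was scored by high-content imaging of propidium iodide dye exclusion after a 6 h exposure across an eight-point dilution series. Data were fitted bidirectionally relative to DMSO as negative control and baseline.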

Test [2] can be described thus: CCTE_Harrill_HTTr_Apoptosis_MCF7: CCTE's 6-hour Apoptosis Assessment for the High-Throughput Transcriptomics (HTTr) Platform, in MCF-7 cells cultured in DMEM + 10% fetal bovine serum, Harrill Lab (AID 2284011). Summed up: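 MCF-7 (DMEM + 10% FBS), 384-well; 8-pt dilution series, 6 h chemical exposure; caspase-3/7 activation via CellEvent Caspase 3/7 Green, HCI; bidirectional fit vs DMSO.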

The nature of test [3]: CCTE_Harrill_HTTr_CellCount_MCF7: CCTE's Cell Proliferation Assessment for the High-Throughput Transcriptomics (HTTr) Platform, Harrill Lab (AID 2284012; active = hit-call score of the fitted dose curve at least 0.9, where 1 is the maximum;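 note: cells exposed to compound for six hours; intended direction is loss of nuclei count meaning fewer cells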). In outline: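 MCF-7 cells were exposed for 6 h to an eight-point dilution series; Hoechst-labeled nuclei were counted by high content imaging. Curves were fitted bidirectionally against DMSO as negative control and baseline, with signal loss indicating reduced cell count.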

The term AC50 denotes the concentration giving half of the maximal activity seen.

Records with an inconclusive call do not appear. Calls of active or inactive are those of the source. Rule for the calls, unless noted: active = hit-call score of the fitted dose curve at least 0.9, where 1 is the maximum; inactive = score below 0.9.

As for `NC(N)=NC(=O)c1nc(Cl)c(N)nc1N`, the result in test [1] was inactive.

For the compound `CC1CC(OC(=O)c2ccccc2O)CC(C)(C)C1` (stereo unspecified), the result in test [1], in test [2] and in test [3] was inactive.

In the case of `COC(C)CCO` (stereo unspecified), the result in test [1] and in test [2] was inactive.

In the case of `Cc1c(N(C)C)c(=O)n(-c2ccccc2)n1C`, the result in test [1], in test [2] and in test [3] was inactive.

As for `O=C(O)c1cn(C2CC2)c2cc(N3CCNCC3)c(F)cc2c1=O`, the outcome in test [1], in test [2] and in test [3] was inactive.

Consider `Cc1cccc(Nc2ccccc2C(=O)O)c1C`, for which the result in test [1] was inactive.

As to `CC(C)=CCO`, the result in test [1] and in test [2] was inactive.

Turning to `CN1Cc2c(N)cccc2C(c2ccccc2)C1` (stereo unspecified), the outcome in test [1] was inactive.

As for `CCCCCC(CO)CCC` (stereo unspecified), the outcome in test [1], in test [2] and in test [3] was inactive.

As for `CN1[C@@H]2CC(OC(=O)[C@H](CO)c3ccccc3)C[C@H]1[C@@H]1O[C@@H]12` (stereo partly specified), the outcome in test [1], in test [2] and in test [3] was inactive.

Consider `C#C[C@]1(O)CC[C@H]2[C@@H]3CCC4=Cc5oncc5C[C@]4(C)[C@H]3CC[C@@]21C`, for which the outcome in test [1], in test [2] and in test [3] was inactive.

As to `N#Cc1ccccc1`, the outcome in test [1] and in test [3] was inactive.

On to `CCCCNC(=O)NS(=O)(=O)c1ccc(C)cc1`, for which the result in test [1] and in test [3] was inactive.

Consider `CC1CCC2CC1C2(C)C` (stereo unspecified), for which the outcome in test [1], in test [2] and in test [3] was inactive.

Regarding `CCCCCCCCCCCCCCCC(=O)O`, the outcome in test [1], in test [2] and in test [3] was inactive.

For the compound `Cc1ccc(O)c(C(C)(C)C)c1`, the result in test [1], in test [2] and in test [3] was inactive.

Take `CC(C)C[C@H]1C(=O)N2CCC[C@H]2[C@]2(O)O[C@](NC(=O)[C@@H]3C=C4c5cccc6[nH]c(Br)c(c56)C[C@H]4N(C)C3)(C(C)C)C(=O)N12`: the result in test [1] and in test [3] was inactive.

Turning to `CCN(CC)CCOC(=O)c1ccc(N)cc1`, the outcome in test [1] and in test [3] was inactive.

Regarding `NC(=O)NC1NC(=O)NC1=O` (stereo unspecified), the result in test [1], in test [2] and in test [3] was inactive.

Consider `O=C1C(c2[nH]c3ccc(S(=O)(=O)O)cc3c2O)=Nc2ccc(S(=O)(=O)O)cc21`, for which the outcome in test [1] and in test [3] was inactive.

In the case of `O=C(O)CN(CCN(CC(=O)O)CC(=O)O)CCN(CC(=O)O)CC(=O)O`, the outcome in test [1], in test [2] and in test [3] was inactive.

`CC(=O)/C=C/C1=C(C)CCCC1(C)C`: the result in test [1] and in test [3] was inactive.

As for `C=C(C)[C@@H]1CC[C@@H](C)C[C@@H]1O`, the outcome in test [1], in test [2] and in test [3] was inactive.

Regarding `CC(c1cc2ccccc2s1)N(O)C(N)=O` (stereo unspecified), the outcome in test [1], in test [2] and in test [3] was inactive.

Regarding `O=C(O)c1ccc(C(=O)O)cc1`, the result in test [1] and in test [3] was inactive.

On to `CC1(C)CCC(C)(C)c2cc(C(=O)Nc3ccc(C(=O)O)cc3)ccc21`, for which the result in test [1] and in test [3] was inactive.

Consider `CCCc1c(OCCCOc2ccc(OCC(=O)O)cc2)ccc(C(C)=O)c1O`, for which the outcome in test [1], in test [2] and in test [3] was inactive.

In the case of `CC(C)[C@H]1CC[C@@H](C)CC1=O`, the result in test [1], in test [2] and in test [3] was inactive.

`NCCCCCCN`: the outcome in test [1], in test [2] and in test [3] was inactive.

In the case of `CN(C)CCOCCN(C)C`, the result in test [1] and in test [3] was inactive.

Consider `Nc1ccc(S(N)(=O)=O)cc1`, for which the result in test [1] and in test [3] was inactive.

Consider `CCN(CC)c1ccc2c(-c3ccccc3C(=O)O)c3ccc(=[N+](CC)CC)cc-3oc2c1`, for which, in test [1], the AC50 is 0.394 µM (active). Besides, the result in test [2] and in test [3] was inactive.

For the compound `C=O`, the result in test [1] and in test [3] was inactive.

Take `O=C(O)Cc1cccc2ccccc12`: the outcome in test [1], in test [2] and in test [3] was inactive.

`CCCCCCCCCC=O`: the outcome in test [1], in test [2] and in test [3] was inactive.

On to `CCC(C)CCCC(C)(C)O` (stereo unspecified), for which the outcome in test [1] and in test [3] was inactive.

For `Cc1ccc(C=O)cc1`, the outcome in test [1] and in test [3] was inactive.

Turning to `C=CCOc1nc(OCC=C)nc(OCC=C)n1`, the result in test [1] and in test [3] was inactive.

In the case of `COc1ccc(O)cc1`, the result in test [1], in test [2] and in test [3] was inactive.

In the case of `CC(C)=CCCC(C)=CCCC(C)=CCO`, the result in test [1] and in test [3] was inactive.

`Clc1ccc(Cl)c(Cl)c1Cl`: the outcome in test [1], in test [2] and in test [3] was inactive.

For the compound `O=P(c1ccccc1)(c1ccccc1)c1ccccc1`, the result in test [1] and in test [3] was inactive.

Turning to `CNCCCC12CCC(c3ccccc31)c1ccccc12`, in test [1], the AC50 is 47.3 µM (active). For the same compound, the outcome in test [2] and in test [3] was inactive.

`CCCCCCCCC`: the result in test [1] and in test [3] was inactive.

As for `CC(C)(Oc1ccc(CCNC(=O)c2ccc(Cl)cc2)cc1)C(=O)O`, the result in test [1], in test [2] and in test [3] was inactive.

Regarding `Cc1c(Cl)c(=O)oc2cc(O)ccc12`, the outcome in test [1], in test [2] and in test [3] was inactive.

Take `Cc1ccc(C(C)C)cc1O`: the outcome in test [1], in test [2] and in test [3] was inactive.

`Cc1ccc(C=O)s1`: the outcome in test [1] and in test [3] was inactive.

Consider `CC(=O)OCCOC(C)=O`, for which the outcome in test [1], in test [2] and in test [3] was inactive.
